Measured values from PubChem BioAssay.

Experiment: NFkB reporter suppression in cystic fibrosis bronchial cells – cell-based, uHTS hits, panel, cytotoxicity readout, dose response (AID 624344)
Settings: CF bronchial epithelial cells, PAF-induced NFkB reporter inhibition, with PAF, run 1; at 79 µM (top of the series) unless noted

SMILES	inhibition [%]
O=[N+]([O-])c1cc([N+](=O)[O-])c2oc(-c3ccccc3)c(Br)c2c1O	112
COc1cc(C(=O)Nc2nnc(-c3sccc3C)s2)cc(OC)c1OC	47.9
Cc1cccc(N2CCN(C(=O)c3[nH]c(C(F)(F)F)nc3-c3ccccc3)CC2)c1C	91.2
NC1(C(=O)O)CSSC1	112
COc1ccc2[nH]c(=O)c3c(c2c1)OC(C)(C)C=C3	105
Cc1ccc(C(=O)Nc2cccc(C(F)(F)F)c2)cc1NC(=O)c1ccno1	86.8
CCOC(=O)C1(C(=O)OCC)COC(=O)C1CN1Cc2cc3ccccc3nc2C1 (stereo not drawn)	65.1
COc1cccc(-c2ccc3ncnc(NCc4cccc(C)c4)c3c2)c1	118
Cc1ccc(CCC(=O)Nc2ncc(Cc3cccc(Cl)c3Cl)s2)o1	101
COc1ccc(-c2cc(=O)oc3cc(OC(=O)C4CCCCC4)c(Cl)cc23)cc1	117
Nc1nccc(-c2ccc(-n3cnc4ccccc43)cc2)n1	101
COc1ccc(Nc2nccc(-c3cccc(N)c3)n2)cc1	103
COc1ccccc1[C@]1(C)ON(c2ccccc2C(F)(F)F)C1=O	105
c1csc(CNc2ncnc3ccc(-c4ccoc4)cc23)c1	105
CN(C)C=Nc1c(C(=O)c2ccccc2)sc2nccc(N(C)C)c12	100
Nc1nc(/C=C/c2cccnc2)nc(-c2ccccc2O)n1	100
C[C@H]1Cn2cnc(C(=O)Nc3cccc(Cl)c3)c2C(=O)N1	105
C=C1C(=O)C23C(O)C1CCC2C12COC3(O)C(O)C1C(C)(C)CCC2O (stereo not drawn)	87.7
CC(C)n1c(SCc2ccccc2F)nc2c1c(=O)n(C)c(=O)n2C	96
O=c1cc(-c2ccccc2Cl)oc2cc(O)cc(O)c12	85.2

SMILES	inhibition [%]
Nc1ncc([N+](=O)[O-])c(N2CCCCCC2)n1	115
Cc1ccc(-c2cc(C(=O)N/N=C/c3c(C)nn(-c4ccccc4)c3C)[nH]n2)cc1	62.7
C#CCN(C[C@@H]1[C@@H](OC(=O)NCc2ccco2)[C@@H](OC(=O)NCc2ccco2)Cn2c(=O)ccc(=O)n21)S(=O)(=O)c1ccc(C)cc1	98.7
CCN1CCN(Cc2ccc(NC(=O)c3ccc(C)c(NC(=O)N4CCNC4=O)c3)cc2C(F)(F)F)CC1	103
COc1ccc(-n2nc(C(=O)NCC(=O)Nc3cc(OC)c(OC)c(OC)c3)c3ccccc3c2=O)cc1OC	102
Cc1ccc(S(=O)(=O)Nc2nc3ccccc3nc2Nc2cccc(S(=O)(=O)N3CCCC3)c2)cc1	94.9
CCOc1ccc(-n2c(C)c(C(C)=O)c3cc(OC(C)=O)ccc32)cc1	89
COC(=O)c1ccc2c(c1)C(C)(C)C(/C=C/c1ccccc1O)=[N+]2C	81.4
CC(=O)c1c(O)cc(O)c(C(C)=O)c1O	110
O=C(/C=C/c1cccc([N+](=O)[O-])c1)NC(=S)Nc1ccc(CN2CCOCC2)cc1	100
O=C(NCc1nc(-c2ccc(C(F)(F)F)cc2)no1)Nc1cc(Cl)cc(Cl)c1	97.9
O=C(Nc1ccc([N+](=O)[O-])cc1)Nc1ccc(Cl)cc1F	109
COc1ccc(COc2cc(-c3cccc(OC)c3)nc3ccc(NC(=O)c4cccnc4)cc23)cc1	98.7
C=C1C(=O)[C@]23C[C@H]1CC[C@H]2[C@]1(C)[C@@H](OC(C)=O)CC[C@@](C)(C(=O)O)[C@H]1C[C@@H]3O	97.6
COc1ccc(-c2oc3ccc(-c4ccc(OC)nc4)cc3c2C#CC2(O)CCCCC2)cc1	103
Cc1cccc(N=c2oc3cc(O)ccc3cc2C(N)=O)c1	87.7
CC(C)C[C@@H]1NC(=O)[C@H](Cc2ccccc2)N(C)C(=O)[C@H](C)NC(=O)c2ccccc2NC(=O)[C@H](Cc2ccc(O)cc2)N(C)C1=O	102
COc1ccc(S(=O)(=O)c2c(O)c3ccc(C(=O)Nc4ccccc4Cl)cc3[nH]c2=O)cc1	96.9
CC1C(=O)N(Cc2cn(Cc3ccco3)nn2)CCS(=O)(=O)N1Cc1ccc(-c2ccccc2C(F)(F)F)cc1 (stereo not drawn)	97.9

Experiment: as above
Settings: CF bronchial epithelial cells, PAF-induced NFkB reporter inhibition, with PAF, run 2; at 79 µM (top of the series) unless noted

SMILES	inhibition [%]
O=[N+]([O-])c1cc([N+](=O)[O-])c2oc(-c3ccccc3)c(Br)c2c1O	107
COc1cc(C(=O)Nc2nnc(-c3sccc3C)s2)cc(OC)c1OC	89.3
Cc1cccc(N2CCN(C(=O)c3[nH]c(C(F)(F)F)nc3-c3ccccc3)CC2)c1C	103
NC1(C(=O)O)CSSC1	103
COc1ccc2[nH]c(=O)c3c(c2c1)OC(C)(C)C=C3	117
Cc1ccc(C(=O)Nc2cccc(C(F)(F)F)c2)cc1NC(=O)c1ccno1	111
CCOC(=O)C1(C(=O)OCC)COC(=O)C1CN1Cc2cc3ccccc3nc2C1 (stereo not drawn)	65.6
COc1cccc(-c2ccc3ncnc(NCc4cccc(C)c4)c3c2)c1	104
Cc1ccc(CCC(=O)Nc2ncc(Cc3cccc(Cl)c3Cl)s2)o1	112
COc1ccc(-c2cc(=O)oc3cc(OC(=O)C4CCCCC4)c(Cl)cc23)cc1	102
Nc1nccc(-c2ccc(-n3cnc4ccccc43)cc2)n1	108
COc1ccc(Nc2nccc(-c3cccc(N)c3)n2)cc1	117
COc1ccccc1[C@]1(C)ON(c2ccccc2C(F)(F)F)C1=O	109
c1csc(CNc2ncnc3ccc(-c4ccoc4)cc23)c1	116
CN(C)C=Nc1c(C(=O)c2ccccc2)sc2nccc(N(C)C)c12	105
Nc1nc(/C=C/c2cccnc2)nc(-c2ccccc2O)n1	110
C[C@H]1Cn2cnc(C(=O)Nc3cccc(Cl)c3)c2C(=O)N1	104
C=C1C(=O)C23C(O)C1CCC2C12COC3(O)C(O)C1C(C)(C)CCC2O (stereo not drawn)	76.9
CC(C)n1c(SCc2ccccc2F)nc2c1c(=O)n(C)c(=O)n2C	95.1
O=c1cc(-c2ccccc2Cl)oc2cc(O)cc(O)c12	93.7

SMILES	inhibition [%]
Nc1ncc([N+](=O)[O-])c(N2CCCCCC2)n1	104
Cc1ccc(-c2cc(C(=O)N/N=C/c3c(C)nn(-c4ccccc4)c3C)[nH]n2)cc1	88.3
C#CCN(C[C@@H]1[C@@H](OC(=O)NCc2ccco2)[C@@H](OC(=O)NCc2ccco2)Cn2c(=O)ccc(=O)n21)S(=O)(=O)c1ccc(C)cc1	111
CCN1CCN(Cc2ccc(NC(=O)c3ccc(C)c(NC(=O)N4CCNC4=O)c3)cc2C(F)(F)F)CC1	119
COc1ccc(-n2nc(C(=O)NCC(=O)Nc3cc(OC)c(OC)c(OC)c3)c3ccccc3c2=O)cc1OC	101
Cc1ccc(S(=O)(=O)Nc2nc3ccccc3nc2Nc2cccc(S(=O)(=O)N3CCCC3)c2)cc1	103
CCOc1ccc(-n2c(C)c(C(C)=O)c3cc(OC(C)=O)ccc32)cc1	90
COC(=O)c1ccc2c(c1)C(C)(C)C(/C=C/c1ccccc1O)=[N+]2C	80.5
CC(=O)c1c(O)cc(O)c(C(C)=O)c1O	101
O=C(/C=C/c1cccc([N+](=O)[O-])c1)NC(=S)Nc1ccc(CN2CCOCC2)cc1	112
O=C(NCc1nc(-c2ccc(C(F)(F)F)cc2)no1)Nc1cc(Cl)cc(Cl)c1	114
O=C(Nc1ccc([N+](=O)[O-])cc1)Nc1ccc(Cl)cc1F	101
COc1ccc(COc2cc(-c3cccc(OC)c3)nc3ccc(NC(=O)c4cccnc4)cc23)cc1	95.2
C=C1C(=O)[C@]23C[C@H]1CC[C@H]2[C@]1(C)[C@@H](OC(C)=O)CC[C@@](C)(C(=O)O)[C@H]1C[C@@H]3O	94
COc1ccc(-c2oc3ccc(-c4ccc(OC)nc4)cc3c2C#CC2(O)CCCCC2)cc1	103
Cc1cccc(N=c2oc3cc(O)ccc3cc2C(N)=O)c1	80
CC(C)C[C@@H]1NC(=O)[C@H](Cc2ccccc2)N(C)C(=O)[C@H](C)NC(=O)c2ccccc2NC(=O)[C@H](Cc2ccc(O)cc2)N(C)C1=O	103
COc1ccc(S(=O)(=O)c2c(O)c3ccc(C(=O)Nc4ccccc4Cl)cc3[nH]c2=O)cc1	106
CC1C(=O)N(Cc2cn(Cc3ccco3)nn2)CCS(=O)(=O)N1Cc1ccc(-c2ccccc2C(F)(F)F)cc1 (stereo not drawn)	114
